# From PubChem BioAssay (NCATS)
# Inconclusive results are not listed. A number with no mark means an inactive call. The source made the active and inactive calls. Calls come from the whole dose curve; as a rule, active = well fitted cell-killing curve with a large enough effect; inconclusive = small, poorly fitted or top-dose-only effect, or effect the other way; inactive = no such curve, though single readings can be large or run the other way.
# Experiment: Quantitative High-Throughput drug screen in 47 multiple myeloma cell lines against the NCATS MIPE library collection: MMM1_PLB cell viability assay (AID 1918976); note: nearly all actives have a fitted effect of over 35% in size; note: potency is the fitted concentration of half-maximal effect
# Conditions: MMM1 myeloma cells viability, CellTiter-Glo, 48 h; series mostly up to 45.8 µM; viability (% of control): at the top concentration
# Method in brief: (§1)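 Myeloma cells (500/well) treated with MIPE 4.0 compounds for 48 h at 37 °C, 5% CO2. Viability read as ATP via CellTiter-Glo luminescence after 5 min at RT; DMSO-only wells = 100%, media-only = 0% viability.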
SMILES,Potency,viability (% of control) [%]
CNc1nccc(-c2cccnc2Oc2cc(C(=O)Nc3cccc(C(F)(F)F)c3)ccc2C)n1,18.7 µM (active),–
COc1cccc(-c2ccc(NC(=O)C3=C(C(=O)O)CCC3)c(F)c2)c1,20.9 µM (active),–
CCCCN1CCC(CNC(=O)c2c3n(c4ccccc24)CCCO3)CC1,5.26 µM (active),–
CCNC(=O)Nc1ccc2ncc(Nc3ccc(C)cc3)nc2n1,14.8 µM (active),–
CC1(C)O[C@@H]2C[C@@H]3[C@H]4C[C@@H](F)C5=CC(=O)C=C[C@]5(C)[C@@]4(F)[C@@H](O)C[C@]3(C)[C@]2(C(=O)CO)O1,0.0105 µM (active),–
Cc1ccc(CN2CCNCC2)cc1NC(=O)CNc1ccc(F)c(F)c1,16.6 µM (active),–
NCC(=O)Nc1ccc(-n2nc(C(F)(F)F)cc2-c2ccc3c(ccc4ccccc43)c2)cc1,23.5 µM (active),–
Cc1cc(Nc2cc(CN3CCOCC3)c3nc(C)c(Cc4ccc(Cl)cc4F)n3n2)n[nH]1,14.8 µM (active),–
COc1c(N2C[C@@H]3CCCN[C@H]3C2)c(F)cc2c(=O)c(C(=O)O)cn(C3CC3)c12,–,124

# Experiment: Quantitative High-Throughput drug screen in 47 multiple myeloma cell lines against the NCATS MIPE library collection: MOLP8_DSMZ cell viability assay (AID 1918977); note: nearly all actives have a fitted effect of over 45% in size
# Conditions: MOLP8 myeloma viability, CellTiter-Glo ATP luminescence, 48 h; series mostly up to 45.8 µM; viability (% of control): at the top concentration
# Method in brief: as §1
row,SMILES,viability (% of control) [%]
1,COC(=O)C[C@](O)(CCCC(C)(C)O)C(=O)O[C@@H]1C(OC)=C[C@]23CCCN2CCc2cc4c(cc2[C@H]13)OCO4,102
2,CCCCCCCCCC(=O)N[C@@H](Cc1c[nH]c2ccccc12)C(=O)N[C@H](CC(N)=O)C(=O)N[C@@H](CC(=O)O)C(=O)N[C@@H]1C(=O)NCC(=O)N[C@@H](CCCN)C(=O)N[C@@H](CC(=O)O)C(=O)N[C@H](C)C(=O)N[C@@H](CC(=O)O)C(=O)NCC(=O)N[C@H](CO)C(=O)N[C@@H]([C@@H](C)CC(=O)O)C(=O)N[C@@H](CC(=O)c2ccccc2N)C(=O)O[C@@H]1C,113
3,CC(=O)OCCN1C(=O)c2c(C)nc3ccc(S(=O)(=O)N4CCOCC4)cc3c2C1=O,129
4,Cc1c(Cn2c(C)nc3c(C(=O)O)cc(N4CCOCC4)cc32)cccc1C(F)(F)F,76.9
5,CC1COC2(CCN(c3nc(=O)c4cc(C(F)(F)F)cc([N+](=O)[O-])c4s3)CC2)O1 (stereo unspecified),133
6,NC(=O)c1cccc2cn(-c3ccc([C@@H]4CCCNC4)cc3)nc12,77.5
7,CC=CC1=C(C(=O)O)N2C(=O)[C@H](NC(=O)[C@H](N)c3ccc(O)cc3)[C@@H]2SC1,97.1
